In PubChem BioAssay AID602433 (Southern Research Specialized Biocontainment Screening …, 2012):
Measured potencies and affinities stand elsewhere. Results filed as inconclusive are left out. Calls of active or inactive are those of the source. No rule for the calls is given here.

experiment: THP-1 cell cytotoxicity, cytotoxicity control, set 6 (AID 602433); details: THP-1 cell viability, cytotoxicity CC50; series mostly up to 100 µM; viability: at the top concentration

SMILES | viability
O=C(CSc1nc2c(c(=O)[nH]1)CCC2)NC1CCCCC1 | 98.8% (inactive)
O=C(NCc1ccc(C(=O)N2CCN(c3ccccc3)CC2)cc1)NC1CCCCC1 | 82.6% (inactive)
COC(=O)C(Cc1ccccc1)NC(=O)CSc1nc2ccccc2c(=O)[nH]1 (stereo not drawn) | 81.6% (inactive)
O=C(CSc1nc2c(c(=O)[nH]1)CCCC2)NC1CCCCC1 | 94.3% (inactive)
O=C(c1ccc(CNc2c(N3CCOCC3)c(=O)c2=O)cc1)N1CCN(c2ccccc2)CC1 | 92.5% (inactive)
O=C(c1ccc(CNc2c(N3CCCC3)c(=O)c2=O)cc1)N1CCC(c2ccccc2)CC1 | 99.5% (inactive)
O=C(c1ccc(CNc2c(N3CCCC3)c(=O)c2=O)cc1)N1CCN(c2ccccc2)CC1 | 99.7% (inactive)
CC(C)CCNC(=O)CSc1nc2c(c(=O)[nH]1)CCCCC2 | 96% (inactive)
